Source: PubChem
HSF1 activator = increases HSF-1 driven luciferase reporter signal; NIH3T3-HGL HSF-1 luciferase reporter, MG132, 8 h; 100% = twice DMSO control signal; activation, % at 9 µM; hit rate 1.7% among 300,000; AID 504408;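 active means mean replicate activation of at least 50% with a set share of replicates each reaching 50%; inconclusive means only one of those two conditions met; inactive means mean below 50% and too few replicates reaching it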
pCIP destab = p/CIP protein destabilization; F442A p/CIP-EGFP cells, EGFP fluorescence, 16 h; hit rate 0.01% among 290,000; decrease of EGFP signal, % at 10 µM; Q05BA5;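 active means EGFP signal decrease of at least 30% at 10 µM or well 3 SD below plate mean, unless failing retest; inactive means the rest, including hits failing retest or dose response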
HSF1 inhib = HSF1 inhibition | NIH3T3-HGL HSE-luciferase, MG132-induced, luminescence 8 h; active compounds read low | activity change, negative = inhibition, % at 7.5 µM (by protocol) | hit rate 0.77% among 300,000;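 active means more than half of replicate wells show activity change below -50%, luminescence cut by over half; inconclusive means some wells, but at most half, below -50%; inactive means no replicate well below -50%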;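 further: luciferase reports HSF-1 transcriptional activity via heat shock element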
NALP1 inh = NALP1 inhibition | inhibition, % at 10 µM | AID 2071 | hit rate 0.61% among 280,000 | S. cerevisiae NALP1/ASC/caspase-1 growth, X-gal OD620, 72 h; in the data active means inhibition mostly above about 24%, no sharp cut-off; inactive means mostly below about 32%
Hsp70 activator = switches on Hsp70 transcription | HeLa Hsp70 promoter luciferase reporter, luminescence; scaled: vehicle 0, proteasome-inhibitor control 100% | activation, % at 10 µM | hit rate 0.04% among 200,000;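 active means activation above the mean across all tested compounds plus 3 SD, cutoff set per campaign, cut at about 5.5% in these data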
HSP90 refold inh = HSP90 refolding inhibition in rabbit reticulocyte lysate. AID 1789. inhibition, % at 5.6 µM. hit rate 0.91% among 290,000. luciferase refolding luminescence, 3 h;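 active means inhibition above the screen-wide mean plus 3 SD, computed separately per campaign, cut at about 16% in these data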;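 further: inhibitors lower the luminescence because luciferase stays unfolded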
Hsp70 act dose = dose response of Hsp70 transcriptional activators; hit rate 10% among 70; AID 1252; shares compounds with Hsp70 activator; HeLa hsp70.1pr-luc reporter, luciferase luminescence; calls only at 99 µM;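 active means over 50% activation at some tested dose; inactive means under 50% activation at every tested dose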
HSP90 confirm = HSP90 inhibition, confirmation assay | rabbit reticulocyte lysate, luciferase refolding luminescence, 3 h | inhibition, % at 5.9 µM | hit rate 64% among 2,300 | shares compounds with HSP90 refold inh; in the data active means inhibition above about 18%
FLuc counter = firefly luciferase inhibition, HSP90 counter-screen | purified native firefly luciferase, luminescence | inhibition, % at 5.9 µM | shares compounds with HSP90 refold inh | AID 1847 | hit rate 48% among 2,300;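 active means inhibition above the mean inhibition of all tested sample wells plus 3 SD, cut at about 10% in these data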
Target sequence (P08659 whole entry, looked up): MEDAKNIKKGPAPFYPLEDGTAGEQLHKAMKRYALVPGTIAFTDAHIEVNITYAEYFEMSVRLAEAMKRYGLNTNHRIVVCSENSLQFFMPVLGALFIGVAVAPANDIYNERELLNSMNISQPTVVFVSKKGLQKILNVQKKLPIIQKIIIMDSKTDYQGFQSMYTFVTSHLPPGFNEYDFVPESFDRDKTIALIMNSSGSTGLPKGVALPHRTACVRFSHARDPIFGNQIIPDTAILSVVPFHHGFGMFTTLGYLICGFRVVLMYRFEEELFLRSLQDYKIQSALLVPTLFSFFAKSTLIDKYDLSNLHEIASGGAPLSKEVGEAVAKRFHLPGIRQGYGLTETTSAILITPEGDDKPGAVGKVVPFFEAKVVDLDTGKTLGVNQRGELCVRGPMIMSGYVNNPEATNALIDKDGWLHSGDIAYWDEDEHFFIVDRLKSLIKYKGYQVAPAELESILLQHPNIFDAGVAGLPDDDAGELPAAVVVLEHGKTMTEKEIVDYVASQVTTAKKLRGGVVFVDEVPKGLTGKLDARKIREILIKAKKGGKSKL
A number is an active result. The list is not random: actives were taken first. Their share in the collection is about 3.8%.

For Cn1c(SCC(=O)OC2CCCCC2)nnc1-c1ccco1 the results were HSF1 activator inactive, pCIP destab inactive, HSF1 inhib inactive, NALP1 inh inactive, Hsp70 activator inactive, HSP90 refold inh 22, HSP90 confirm inactive and FLuc counter inactive.
`COc1ccc(-c2nc3ccccc3[nH]2)cc1` gave HSF1 activator inactive, pCIP destab inactive, HSF1 inhib inactive, NALP1 inh inactive, Hsp70 activator inactive, HSP90 refold inh 20, HSP90 confirm 47 and FLuc counter 33.
O=C(Nc1cc2ccccc2oc1=O)c1ccccc1 was read as HSF1 activator inactive, pCIP destab inactive, HSF1 inhib inactive, NALP1 inh inactive, Hsp70 activator inactive, HSP90 refold inh 25, HSP90 confirm 86 and FLuc counter 74.
Screening O=C(CCN1C(=O)/C(=C\c2ccc(F)cc2)SC1=S)Nc1ccc(O)cc1 returned HSF1 activator inactive, pCIP destab inactive, HSF1 inhib inactive, NALP1 inh inactive and HSP90 refold inh inactive.
C=CCn1c(SCC(=O)NC2CCS(=O)(=O)C2)nnc1-c1ccncc1 (configuration not stated) was read as HSF1 activator inactive, pCIP destab inactive, HSF1 inhib inactive, NALP1 inh inactive, Hsp70 activator inactive and HSP90 refold inh inactive.
`CCN(CC)c1ccc(/C=N\NC(N)=O)cc1` gave HSF1 activator inactive, pCIP destab inactive, HSF1 inhib inactive, NALP1 inh inactive, Hsp70 activator inactive and HSP90 refold inh inactive.
`COC(=O)c1ccc(NC(=O)c2ccc3nsnc3c2)cc1` gave HSF1 activator inactive, pCIP destab inactive, HSF1 inhib inactive, NALP1 inh inactive, HSP90 refold inh 68, HSP90 confirm inactive and FLuc counter inactive.
CCOC(=O)c1sc2nc(C)nc(Nc3ccccc3)c2c1C was read as HSF1 activator inactive, pCIP destab inactive, HSF1 inhib inactive, NALP1 inh inactive, Hsp70 activator 5.7, HSP90 refold inh inactive and Hsp70 act dose inactive.
`Cc1c(O)ccc(C(=O)CN2CCN(Cc3ccc4c(c3)OCO4)CC2)c1O` gave HSF1 activator inactive, pCIP destab inactive, HSF1 inhib inactive, NALP1 inh inactive, Hsp70 activator 79, HSP90 refold inh 84, Hsp70 act dose inactive, HSP90 confirm inactive and FLuc counter inactive.
Screening CCOc1ccc2nc(NC(=O)Cc3cccs3)sc2c1 returned HSF1 activator inactive, pCIP destab inactive, HSF1 inhib inactive, NALP1 inh inactive, Hsp70 activator inactive and HSP90 refold inh inactive.
Cc1ccc(-c2nc(NC(=O)c3nn(C)cc3[N+](=O)[O-])sc2C)cc1C was read as HSF1 activator inactive, pCIP destab inactive, HSF1 inhib -84, NALP1 inh inactive, Hsp70 activator 14, HSP90 refold inh inactive and Hsp70 act dose inactive.
COc1cccc(NC(=O)c2ccc3c(c2)OCCO3)c1 was read as HSF1 activator inactive, pCIP destab inactive, HSF1 inhib inactive, NALP1 inh inactive, HSP90 refold inh 45, HSP90 confirm 55 and FLuc counter 40.
CN(Cc1cnccn1)C(=O)C1CCC(=O)N(CCc2ccccc2)C1 (configuration not stated) was read as HSF1 activator inactive, pCIP destab inactive, HSF1 inhib inactive, NALP1 inh inactive and HSP90 refold inh inactive.
N#CCc1ccc(NC(=O)c2ccc(S(=O)(=O)N3CCCC3)cc2)cc1 was read as HSF1 activator inactive, pCIP destab inactive, HSF1 inhib inactive, NALP1 inh inactive and HSP90 refold inh inactive.
CCOC(=O)CNC(=O)CN1C(=O)CC(c2ccccc2)S(=O)(=O)c2ccccc21 (configuration not stated) was read as HSF1 activator inactive, pCIP destab inactive, HSF1 inhib inactive, NALP1 inh inactive, Hsp70 activator inactive and HSP90 refold inh inactive.
For O=C(Oc1ccc(F)cc1C(=O)/C=C/c1cccs1)c1cccc([N+](=O)[O-])c1 the results were HSF1 activator inactive, pCIP destab inactive, HSF1 inhib inactive, NALP1 inh inactive, Hsp70 activator 12, HSP90 refold inh inactive and Hsp70 act dose inactive.
For CCC(c1nnnn1CCOC)N1CCN(C(=O)c2ccco2)CC1 (configuration not stated) the results were HSF1 activator inactive, pCIP destab inactive, HSF1 inhib inactive, NALP1 inh inactive, Hsp70 activator inactive and HSP90 refold inh inactive.
For Cc1oc(-c2nc3ccccc3n2C)cc1C(=O)c1ccccc1 the results were HSF1 activator inactive, pCIP destab inactive, HSF1 inhib inactive, NALP1 inh inactive, Hsp70 activator inactive, HSP90 refold inh 17, HSP90 confirm 57 and FLuc counter 46.
Screening COc1ccc(C(C)(C)C)cc1NC(=O)c1ccoc1C returned HSF1 activator inactive, pCIP destab inactive, HSF1 inhib inactive, NALP1 inh inactive, Hsp70 activator inactive and HSP90 refold inh inactive.
COc1ccccc1-n1ccnc(SCC(=O)NC2CCCC2)c1=O was read as HSF1 activator inactive and HSF1 inhib inactive.
CCOc1ccc(OCc2ccc(C(=O)N3CCCCC3)o2)cc1 was read as HSF1 activator inactive, pCIP destab inactive, HSF1 inhib inactive, NALP1 inh inactive, HSP90 refold inh 23, HSP90 confirm inactive and FLuc counter inactive.
Screening Cc1cc(C(=O)Nc2ccc(F)c(Cl)c2)on1 returned HSF1 activator inactive, pCIP destab inactive, HSF1 inhib inactive, NALP1 inh inactive and HSP90 refold inh inactive.
Screening COc1cccc(NC(=O)c2ccc3c(c2)OCO3)c1 returned HSF1 activator inactive, pCIP destab inactive, HSF1 inhib inactive, NALP1 inh inactive, HSP90 refold inh 29, HSP90 confirm 20 and FLuc counter inactive.
Screening CCN(C(=O)COC(=O)/C=C/c1cnc2ccccc2n1)c1ccccc1 returned pCIP destab inactive, NALP1 inh inactive, Hsp70 activator inactive and HSP90 refold inh inactive.
N#C/C(=C\c1ccc(C#N)cc1)C(=O)c1ccccc1 was read as HSF1 activator inactive, pCIP destab inactive, HSF1 inhib inactive, NALP1 inh inactive and HSP90 refold inh inactive.
For Cc1cc(/C=C2\SC(=S)N(C)C2=O)c(C)n1-c1ccc(O)cc1 the results were HSF1 activator inactive, pCIP destab inactive, HSF1 inhib -52, NALP1 inh inactive, HSP90 refold inh 60, HSP90 confirm 82 and FLuc counter 82.
CN(C)c1ccc(C(O)Cc2nc3ccccc3n2C)cc1 (configuration not stated) was read as HSF1 activator inactive, pCIP destab inactive, HSF1 inhib inactive, NALP1 inh inactive, HSP90 refold inh 46, HSP90 confirm inactive and FLuc counter inactive.
Cc1cccc2cc(-c3nc4ccc(C(=O)O)cc4[nH]3)c(=O)oc12 was read as HSF1 activator inactive, pCIP destab inactive, HSF1 inhib inactive, NALP1 inh inactive, HSP90 refold inh 21, HSP90 confirm inactive and FLuc counter 21.
